This is an account of results in ChEMBL document CHEMBL3988442, “University of Dundee, Small-Polar-MMV Screening Library” (2021).

Several values for one entry are separate records, joined by “and”; a condition that tells them apart may be missing. Identical values can stand only once. For part of these data: Potency and affinity values are given separately.

Parameters in all cases: scale not given: direction of the effect not stated beside the values
The target in assay [1] is Protein translocase subunit SecA (Escherichia coli (strain K12)) (UniProt P10408). In words: Assay to Identify E. coli SecA ATPase Inhibitors. The settings on record: 30 µM. The assay is classed as functional.
Assay [2] addresses T1, Ubiquitin-activating enzyme e1, putative (Leishmania donovani (strain BPK282A1)) (UniProt E9BSI1).
T1 sequence (whole entry): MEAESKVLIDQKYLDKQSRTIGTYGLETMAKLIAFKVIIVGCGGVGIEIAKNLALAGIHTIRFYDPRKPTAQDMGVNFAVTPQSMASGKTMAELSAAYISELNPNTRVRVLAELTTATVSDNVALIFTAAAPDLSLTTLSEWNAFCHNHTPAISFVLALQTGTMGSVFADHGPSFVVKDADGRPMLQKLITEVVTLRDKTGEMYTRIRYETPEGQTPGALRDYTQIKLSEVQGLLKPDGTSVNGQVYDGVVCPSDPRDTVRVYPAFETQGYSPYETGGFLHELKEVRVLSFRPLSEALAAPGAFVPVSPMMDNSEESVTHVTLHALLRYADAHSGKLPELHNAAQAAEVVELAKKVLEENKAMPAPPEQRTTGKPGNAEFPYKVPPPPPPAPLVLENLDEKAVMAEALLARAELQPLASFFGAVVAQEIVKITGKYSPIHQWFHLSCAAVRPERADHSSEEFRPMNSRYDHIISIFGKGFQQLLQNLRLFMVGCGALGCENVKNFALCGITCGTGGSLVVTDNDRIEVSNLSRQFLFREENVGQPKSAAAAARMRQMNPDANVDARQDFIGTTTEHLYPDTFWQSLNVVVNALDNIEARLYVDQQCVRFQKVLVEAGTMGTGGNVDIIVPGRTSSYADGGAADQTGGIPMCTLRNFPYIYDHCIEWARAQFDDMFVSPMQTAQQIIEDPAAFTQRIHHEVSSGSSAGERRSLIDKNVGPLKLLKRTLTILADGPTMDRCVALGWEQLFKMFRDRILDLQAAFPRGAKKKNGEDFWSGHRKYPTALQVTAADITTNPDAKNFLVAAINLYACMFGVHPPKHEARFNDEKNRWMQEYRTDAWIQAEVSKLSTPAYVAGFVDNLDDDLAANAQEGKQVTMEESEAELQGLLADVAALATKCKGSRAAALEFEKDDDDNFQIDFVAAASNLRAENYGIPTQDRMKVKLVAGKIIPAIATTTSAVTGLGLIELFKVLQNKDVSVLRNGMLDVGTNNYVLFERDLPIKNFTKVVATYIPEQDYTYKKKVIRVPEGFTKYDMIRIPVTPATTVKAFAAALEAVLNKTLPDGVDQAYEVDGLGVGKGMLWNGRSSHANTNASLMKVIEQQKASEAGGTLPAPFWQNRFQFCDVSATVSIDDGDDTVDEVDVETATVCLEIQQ
The assay can be described thus: Leishmania donovani Ubiquitin Activating Enzyme (LdE1). The settings on record: 30 µM. In kind it is functional.

The target in assay [3] is AMP-activated protein kinase, AMPK (Homo sapiens) (UniProt P54646+O43741+P54619+Q9UGJ0+Q9Y478+Q13131+Q9UGI9). In words: AMP-dependent Kinase enzyme assay. An in vitro enzyme assay that detects ADP turnover that is directly proportional to AMPK activity. This uses naive AMPK that is activated during the assay with MK-8722. The settings on record: 30 µM. The assay is classed as functional.

For assay [4], the target named is Sialic acid-binding Ig-like lectin 9 (Homo sapiens) (UniProt Q9Y336). The assay can be described thus: Hs-Siglec9 ALPHAscreen SOP 20170721. Conditions: 10 µM. (Bead proximity is the source of the signal in Alpha formats.)
The subject of a further assay is Trypanosoma cruzi. The assay can be described thus: Trypanosoma cruzi phosphomannomutase and mannose-1-phosphate guanylyltransferase assay. In kind it is functional. The settings on record: 10 µM.
Assay [5] concerns the target T2, Arginase-2, mitochondrial (Homo sapiens) (UniProt P78540).
T2 sequence (whole entry): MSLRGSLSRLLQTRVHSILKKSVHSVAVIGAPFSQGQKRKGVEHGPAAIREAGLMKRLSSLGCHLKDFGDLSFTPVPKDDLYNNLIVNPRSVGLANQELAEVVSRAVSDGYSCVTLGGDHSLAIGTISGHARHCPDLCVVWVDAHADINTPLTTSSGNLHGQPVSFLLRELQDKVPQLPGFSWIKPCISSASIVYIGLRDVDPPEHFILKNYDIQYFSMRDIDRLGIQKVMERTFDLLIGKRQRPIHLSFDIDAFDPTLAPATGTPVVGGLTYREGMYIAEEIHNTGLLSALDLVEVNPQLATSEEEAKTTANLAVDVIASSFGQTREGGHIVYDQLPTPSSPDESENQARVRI
The assay can be described thus: in vitro enzyme assay to detect the production of urea directly proportional to the activity of Arginase II. Further: in the data most compounds retested in dose-response had high values. The assay is classed as functional. The settings on record: 33.3 µM.

Assay [6] deals with T3, Proteasome subunit beta (Trypanosoma cruzi) (UniProt O96673).
T3 sequence (whole entry): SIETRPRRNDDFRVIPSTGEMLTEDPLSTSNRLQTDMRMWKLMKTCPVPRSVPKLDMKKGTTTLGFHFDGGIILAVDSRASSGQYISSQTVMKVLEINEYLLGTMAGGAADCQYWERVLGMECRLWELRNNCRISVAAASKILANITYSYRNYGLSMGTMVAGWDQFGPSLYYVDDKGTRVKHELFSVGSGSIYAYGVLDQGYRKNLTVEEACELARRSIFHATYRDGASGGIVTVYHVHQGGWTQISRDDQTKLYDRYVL
The assay can be described thus: Trypanosoma cruzi proteasome chymotrypsin-like activity (TcProtChymo) assay. Further: in the data most compounds retested in dose-response had high values. In kind it is functional. The settings on record: 9.37 µM.

The next assay has as its system N/A. The assay can be described thus: Trypanosoma cruzi proteasome luciferase counter-screen. Conditions: 9.37 µM. In kind it is functional. A general note: A counterscreen serves to expose hits that act by an unwanted route or on another target.
The species named for the next assay is Homo sapiens. In words: To identify inhibition of the IFN signalling (Jak-Stat) pathway via expression of an eGFP reporter gene under the control of an IFN-stimulated response element (ISRE) containing MxA promoter. The assay is classed as functional. The settings on record: 30 µM. A general note: In a reporter assay the amount or activity of a reporter protein is the signal.

Assay [7] concerns the target T4, Tyrosyl-tRNA synthetase, putative (Trypanosoma cruzi (strain CL Brener)) (UniProt Q4DSP6).
T4 sequence (whole entry): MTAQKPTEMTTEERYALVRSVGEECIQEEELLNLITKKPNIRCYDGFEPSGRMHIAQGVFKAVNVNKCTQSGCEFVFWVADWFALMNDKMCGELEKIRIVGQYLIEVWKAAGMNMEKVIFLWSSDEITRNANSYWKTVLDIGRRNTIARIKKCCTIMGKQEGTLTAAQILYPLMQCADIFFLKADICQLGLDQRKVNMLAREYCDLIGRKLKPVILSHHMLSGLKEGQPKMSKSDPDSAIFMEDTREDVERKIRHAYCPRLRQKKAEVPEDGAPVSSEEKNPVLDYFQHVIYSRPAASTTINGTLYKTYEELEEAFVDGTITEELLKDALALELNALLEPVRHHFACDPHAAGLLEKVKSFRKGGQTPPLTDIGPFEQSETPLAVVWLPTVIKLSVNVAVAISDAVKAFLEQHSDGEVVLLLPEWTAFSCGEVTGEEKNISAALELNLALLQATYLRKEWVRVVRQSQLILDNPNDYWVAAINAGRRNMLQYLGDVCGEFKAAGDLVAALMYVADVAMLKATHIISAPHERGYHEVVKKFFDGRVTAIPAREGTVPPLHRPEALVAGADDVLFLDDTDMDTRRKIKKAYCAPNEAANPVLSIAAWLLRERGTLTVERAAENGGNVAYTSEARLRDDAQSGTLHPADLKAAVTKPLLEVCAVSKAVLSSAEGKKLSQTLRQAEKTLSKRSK
In words: Trypanosoma cruzi tyrosyl tRNA synthetase (TcYRS) _High Tyrosine SOP. Further: in the data most compounds retested in dose-response had high values. The settings on record: 30 µM. In kind it is functional.

The target of assay [8] is T4, Tyrosyl-tRNA synthetase, putative (Trypanosoma cruzi (strain CL Brener)). In words: Trypanosoma cruzi tyrosyl tRNA synthetase (TcYRS) SOP. In kind it is functional. Conditions: 30 µM.
The target in assay [9] is Chromo domain-containing protein 1 (Saccharomyces cerevisiae (strain ATCC 204508 / S288c) (Baker's yeast)) (UniProt P32657). In words: ScCHD-1 Enzyme Inhibition Assay. Further: in the data most compounds retested in dose-response had high values. In kind it is functional. The settings on record: 30 µM.
Chromo domain-containing protein 1 (Saccharomyces cerevisiae (strain ATCC 204508 / S288c) (Baker's yeast)), sequence (P32657 whole entry, the tested form may be a part): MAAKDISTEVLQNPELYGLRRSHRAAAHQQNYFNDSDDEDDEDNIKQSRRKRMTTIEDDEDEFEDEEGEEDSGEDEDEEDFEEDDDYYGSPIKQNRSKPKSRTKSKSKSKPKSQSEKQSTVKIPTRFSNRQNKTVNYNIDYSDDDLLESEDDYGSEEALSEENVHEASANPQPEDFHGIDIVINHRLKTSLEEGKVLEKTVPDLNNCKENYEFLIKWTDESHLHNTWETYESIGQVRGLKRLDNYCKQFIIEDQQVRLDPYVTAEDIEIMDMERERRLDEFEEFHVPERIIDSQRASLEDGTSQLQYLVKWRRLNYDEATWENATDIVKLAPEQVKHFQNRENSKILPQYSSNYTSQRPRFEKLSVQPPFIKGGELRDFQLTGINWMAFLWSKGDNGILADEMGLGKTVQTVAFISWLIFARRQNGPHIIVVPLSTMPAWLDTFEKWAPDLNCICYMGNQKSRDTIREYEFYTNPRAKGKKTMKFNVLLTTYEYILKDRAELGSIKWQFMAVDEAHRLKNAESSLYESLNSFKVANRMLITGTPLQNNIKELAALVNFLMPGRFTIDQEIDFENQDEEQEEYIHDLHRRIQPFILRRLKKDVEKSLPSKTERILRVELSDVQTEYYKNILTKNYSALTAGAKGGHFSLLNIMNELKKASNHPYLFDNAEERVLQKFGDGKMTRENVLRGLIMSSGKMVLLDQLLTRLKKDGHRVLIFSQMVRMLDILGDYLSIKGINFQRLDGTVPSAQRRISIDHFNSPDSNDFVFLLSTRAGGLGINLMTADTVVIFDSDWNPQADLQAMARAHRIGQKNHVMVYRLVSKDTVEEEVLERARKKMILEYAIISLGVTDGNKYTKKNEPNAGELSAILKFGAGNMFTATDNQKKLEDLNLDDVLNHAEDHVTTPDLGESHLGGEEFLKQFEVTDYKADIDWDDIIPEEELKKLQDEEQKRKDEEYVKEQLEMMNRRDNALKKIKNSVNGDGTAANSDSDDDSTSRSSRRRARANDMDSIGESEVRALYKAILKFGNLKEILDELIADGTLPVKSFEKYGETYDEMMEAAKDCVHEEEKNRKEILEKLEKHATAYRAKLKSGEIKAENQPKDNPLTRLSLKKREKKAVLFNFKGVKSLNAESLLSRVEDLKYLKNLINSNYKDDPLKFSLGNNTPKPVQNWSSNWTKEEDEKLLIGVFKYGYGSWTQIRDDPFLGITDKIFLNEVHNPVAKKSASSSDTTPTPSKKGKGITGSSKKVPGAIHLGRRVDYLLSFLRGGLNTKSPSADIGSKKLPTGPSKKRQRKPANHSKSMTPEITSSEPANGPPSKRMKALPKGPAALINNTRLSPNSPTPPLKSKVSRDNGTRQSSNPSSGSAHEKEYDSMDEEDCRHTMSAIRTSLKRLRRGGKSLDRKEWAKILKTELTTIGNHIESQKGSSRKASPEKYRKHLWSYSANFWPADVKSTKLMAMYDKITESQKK

Sialic acid-binding Ig-like lectin 9 (Homo sapiens), sequence (Q9Y336 whole entry): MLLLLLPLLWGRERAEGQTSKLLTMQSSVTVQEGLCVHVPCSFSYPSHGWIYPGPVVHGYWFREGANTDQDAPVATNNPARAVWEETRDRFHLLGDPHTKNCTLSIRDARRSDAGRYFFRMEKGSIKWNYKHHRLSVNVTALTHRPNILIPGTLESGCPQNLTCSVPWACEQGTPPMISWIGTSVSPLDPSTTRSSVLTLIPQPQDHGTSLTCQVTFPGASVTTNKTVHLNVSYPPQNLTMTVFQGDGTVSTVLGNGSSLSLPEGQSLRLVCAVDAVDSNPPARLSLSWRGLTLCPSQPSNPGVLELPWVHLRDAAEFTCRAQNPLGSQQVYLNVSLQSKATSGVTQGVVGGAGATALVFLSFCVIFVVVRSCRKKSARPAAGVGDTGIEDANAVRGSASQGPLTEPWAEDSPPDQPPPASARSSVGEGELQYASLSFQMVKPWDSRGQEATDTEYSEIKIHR
Protein translocase subunit SecA (Escherichia coli (strain K12)), sequence (P10408 whole entry): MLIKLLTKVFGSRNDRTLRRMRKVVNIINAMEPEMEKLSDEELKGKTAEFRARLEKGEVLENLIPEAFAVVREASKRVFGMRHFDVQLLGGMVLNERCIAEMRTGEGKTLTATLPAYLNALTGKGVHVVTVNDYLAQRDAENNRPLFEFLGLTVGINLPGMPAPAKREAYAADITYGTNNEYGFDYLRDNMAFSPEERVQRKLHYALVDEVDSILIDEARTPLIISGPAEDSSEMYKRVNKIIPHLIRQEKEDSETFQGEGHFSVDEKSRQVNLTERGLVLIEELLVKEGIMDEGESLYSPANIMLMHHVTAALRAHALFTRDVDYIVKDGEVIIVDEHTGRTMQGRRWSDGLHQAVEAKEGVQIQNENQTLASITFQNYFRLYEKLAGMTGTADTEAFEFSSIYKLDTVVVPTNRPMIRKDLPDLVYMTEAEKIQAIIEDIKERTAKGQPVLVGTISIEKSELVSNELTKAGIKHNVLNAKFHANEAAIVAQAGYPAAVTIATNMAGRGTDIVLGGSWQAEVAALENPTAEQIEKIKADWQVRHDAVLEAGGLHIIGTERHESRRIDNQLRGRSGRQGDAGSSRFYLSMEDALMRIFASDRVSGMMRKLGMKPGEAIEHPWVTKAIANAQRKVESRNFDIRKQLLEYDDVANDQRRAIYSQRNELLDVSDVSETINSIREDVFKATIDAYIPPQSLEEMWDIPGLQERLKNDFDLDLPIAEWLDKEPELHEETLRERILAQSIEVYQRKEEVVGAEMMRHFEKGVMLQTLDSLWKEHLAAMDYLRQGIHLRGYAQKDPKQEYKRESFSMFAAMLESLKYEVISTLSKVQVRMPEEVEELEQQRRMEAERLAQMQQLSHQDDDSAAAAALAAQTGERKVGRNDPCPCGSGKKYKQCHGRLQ

With `CC(C)c1n[nH]c(C(=O)Nc2ccncc2)c1Br`, the Percent Effect is -1.59% in assay [1]; 7.59% in assay [2]; 60% in assay [3]; 0.333% in assay [4]; -3.31% in the assay on Trypanosoma cruzi; 4.18% in [5]. Moreover, the Percent Effect in assay [6] was 97% and 96.6% and 95.9%; in the assay with N/A it was 81.8% and 83.2%; in the assay listed under Homo sapiens, 58.2%; in assay [7] it was 4.43%; in assay [8] it was 8.86%; in [9], -3.82%.

Regarding `Cc1cnn(CC2CCCN2CC(=O)N(C)Cc2ccc(C)o2)c1` (stereo unspecified), the Percent Effect in [1] was -0.338%; in [2], 0%; in [3] it was -4.82%; in assay [4] it was 2.25%; in the assay with Trypanosoma cruzi it was 5.21%; in [5], 0.476%. Further, the Percent Effect in assay [6] was 34.4% and 30.7% and 30.2%; in the assay on N/A, 12.9% and 15.3%; in the assay listed under Homo sapiens it was -9.55%; in [7], 5.82%; in [8], 7.32%; in [9] it was -2.6%.

Take `Cc1cnn(CC2CN(c3cnc4ccccc4n3)CCO2)c1` (stereo unspecified): the Percent Effect is -8.32% in [1]; 15.2% in assay [2]; 2.77% in assay [3]; 14.7% in assay [4]; 12% in the assay on Trypanosoma cruzi; -4.56% in assay [5]. Besides, the Percent Effect in [6] was 38.1% and 39.2% and 44.7%; in the assay with N/A it was 20.3% and 14.5%; in the assay listed under Homo sapiens, 14.6%; in [7], 4.43%; in assay [8] it was 21.5%; in assay [9], -12.5%.

As for `CC(C)c1n[nH]c(C(=O)Nc2cc[nH]n2)c1Br`, the Percent Effect in assay [1] is -6.13%; in [2], 5.06%; in [3], 24.9%; in [4] it was 3.44%; in the assay with Trypanosoma cruzi, -4.25%; in assay [5], -3.8%. Besides, the Percent Effect in assay [6] is 74% and 65.8% and 74.1%; in the assay with N/A, 41.2% and 40.1%; in the assay listed under Homo sapiens it was 24.7%; in [7], -0.493%; in assay [8] it was 1.27%; in [9], -0.338%.

Consider `CCOc1cc(/C=C/c2ncc(C(=O)O)s2)ccc1O`, for which the Percent Effect is -3.57% in assay [1]; 11.4% in [2]; 44.7% in assay [3]; 0.0396% in assay [4]; -3.38% in the assay on Trypanosoma cruzi; 4.95% in assay [5]. Moreover, the Percent Effect in [6] is 47.2% and 46.2% and 45.3%; in the assay on N/A, 10.5% and 16.9%; in the assay filed under Homo sapiens, 7.54%; in assay [7], 4.17%; in [8], 7.59%; in [9], -20.7%.

Regarding `CC(O)CNCc1ccc(OCc2ccc3c(c2)OCCO3)cc1` (stereo unspecified), the Percent Effect in assay [1] is 0.112%; in [2], 10.5%; in assay [3], 0.644%; in assay [4], -9.17%; in the assay on Trypanosoma cruzi it was -3.6%; in assay [5], -2.37%. In addition, the Percent Effect is 61.5% and 58.6% and 62.4% in assay [6]; 31.4% and 28.6% with N/A; -4.62% in the assay filed under Homo sapiens; 1.06% in assay [7]; 5.2% in assay [8]; -3.79% in [9].

As to `CCOc1ncccc1NC(=O)c1cc2c(s1)CCC2`, the Percent Effect in assay [1] was 1.48%; in [2] it was 9.72%; in assay [3], 8.31%; in assay [4], 7.26%; with Trypanosoma cruzi, 2.82%; in [5], -6.18%. Moreover, the Percent Effect is 22.1% and 36.7% and 23% in assay [6]; 13.8% and 15.3% in the assay with N/A; 9.51% in the assay listed under Homo sapiens; 4.21% in assay [7]; 10.3% in [8]; 63.8% in assay [9].

Regarding `COc1ccc(Cl)cc1C(=O)N1CCOC2(CNCCOC2)C1` (stereo unspecified), the Percent Effect in assay [1] is -5.73%; in assay [2], -2.7%; in [3], 0.241%; in assay [4], -0.752%; with Trypanosoma cruzi, -3.86%; in assay [5], -1.43%. Also, the Percent Effect was 7.59% and 10.9% and 31.4% in assay [6]; 12.4% and 13.6% in the assay with N/A; -6.05% in the assay listed under Homo sapiens; 2.65% in assay [7]; 4.88% in assay [8]; -2.64% in assay [9].
